Screening results deposited in PubChem by National Center for Advancing Translational Sciences (NCATS).
The list is not random: actives were taken first. Their share in the collection is about 2.4%.
FEN1 inh: qHTS Assay for the Inhibitors of Human Flap endonuclease 1 (FEN1) | P39748 | Recombinant FEN1 flap cleavage, fluorescence, 15 min | Potency, µM (series often up to 114 µM), inactives show top-dose activity change, negative = inhibition, actives largely listed as inhibitors | 390,000 tested, 0.35% active | AID 588795, 2011; also: % is scaled to controls: 0 for no effect and ±100 for the full control effect; nearly all actives have a fitted effect of over 65% in size
Target sequence (P39748 whole entry, looked up): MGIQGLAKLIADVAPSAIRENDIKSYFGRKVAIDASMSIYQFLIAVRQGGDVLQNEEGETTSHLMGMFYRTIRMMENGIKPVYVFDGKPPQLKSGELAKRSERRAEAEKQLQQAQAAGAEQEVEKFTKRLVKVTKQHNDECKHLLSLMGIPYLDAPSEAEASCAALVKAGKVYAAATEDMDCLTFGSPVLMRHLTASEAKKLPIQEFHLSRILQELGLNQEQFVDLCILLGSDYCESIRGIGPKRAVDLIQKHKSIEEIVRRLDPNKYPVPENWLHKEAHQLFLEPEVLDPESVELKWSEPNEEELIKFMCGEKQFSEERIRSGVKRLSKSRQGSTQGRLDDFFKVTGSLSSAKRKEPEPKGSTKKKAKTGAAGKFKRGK
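With each library titrated from low to high concentration, compounds met 10 nM FEN1 for 15 min at room temperature before 50 nM substrate was added; readings at 0 and 15 min fed four-parameter Hill curve fits.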
Pol beta inh: qHTS Assay for Inhibitors of DNA Polymerase Beta | P06746 | Pol beta primer extension/strand displacement, fluorescence kinetic | Potency, µM (titrated, usually from 114 µM), without a hit: at the top dose activity change, negative = inhibition, hits mostly inhibitors | 340,000 tested, 1.3% active; also: % is scaled to controls: 0 for no effect and ±100 for the full control effect
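Enzyme-only controls used 10 nM Pol beta; buffer lacking enzyme served as negative control. Compound preincubated 15 min, then 50 nM substrate added; 0 and 10 min reads at room temperature.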
Tb PGK inh: qHTS Assay to Find Inhibitors of Phosphoglycerate Kinase; 380,000 tested, 0.043% active; PGK/GAPDH coupled, Kinase-Glo luminescence, 60 min; Potency, µM (series often up to 57.5 µM), without a hit: at the top dose activity change, negative = inhibition, hits mostly inhibitors; also: % is scaled to controls: 0 for no effect and ±100 for the full control effect; nearly all actives have a fitted effect of over 60% in size
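Recombinant glycosomal PGK reaction used 1,3-bisphosphoglycerate generated in-well by GAPDH (100nM final) in 100mM TEA pH 7.6, 5mM MgCl2, 0.01% Tween-20. After 60 minutes at room temperature, ATP was read by Kinase-Glo Plus luminescence end-point.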
Pol eta inh: qHTS for Inhibitors of Polymerase Eta. DNA polymerase eta (Homo sapiens), Q9Y253. recombinant Pol eta, fluorescent DNA replication assay. Potency, µM (series often up to 114 µM), inactives show at the highest dose activity change, negative = inhibition, actives largely listed as inhibitors. 390,000 tested, 1.2% active. AID 588591, 2011; also: % is scaled to controls: 0 for no effect and ±100 for the full control effect
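Fluorescent replication assay: 50 nM final substrate added after a 15 min room-temperature compound preincubation with 10 nM enzyme. Signal taken at 0 min and again at 10 min.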
POLK inh: qHTS for Inhibitors of Polymerase Kappa | DNA polymerase kappa (Homo sapiens), Q9UBT6 | purified Pol kappa, fluorescent DNA synthesis assay, 10 min | Potency, µM (highest dose often 107 µM), without a hit: at the highest dose activity, negative = inhibition, hits mostly inhibitors | 400,000 tested, 0.53% active | AID 588579, 2011; also: % is scaled to controls: 0 for no effect and ±100 for the full control effect
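Here, compound and 10 nM enzyme are combined for 15 min at room temperature; adding 50 nM substrate (final) starts DNA synthesis, tracked by fluorescence at 0 and 10 min against buffer-only wells.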
Pol iota inh: qHTS for Inhibitors of Polymerase Iota. DNA polymerase iota (Homo sapiens), Q9UNA4. Pol iota fluorescent replication assay, 10 min. Potency, µM (titrated, usually from 115 µM), inactives show at the highest dose activity, negative = inhibition, most hits filed as inhibitors. 390,000 tested, 1% active. AID 588590, 2011
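Fluorescent replication assay read twice, at 0 min and 10 min after adding 50 nM (final) substrate. Enzyme (10 nM) and compounds were first incubated 15 min at room temperature; enzyme-free buffer wells were negative controls.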
Active calls of the source: *; i = inactive; ? = inconclusive; . = not tested or not shown; [ ] = remark or other dose. Calls follow the shape of the dose curve; as a rule, active = well fitted curve in the direction sought with a large enough effect; inconclusive = small, poorly fitted or top-dose-only effect, or another doubt; inactive = no such curve, though single readings can be large; an effect the other way counts as inactive or inconclusive. Potency is read from the fitted curve at half-maximal effect.

SMILES | FEN1 inh | Pol beta inh | Tb PGK inh | Pol eta inh | POLK inh | Pol iota inh
O=C(CSc1ncccc1-c1nc2ccccc2[nH]1)NCc1ccco1 | ? | 32µM* | -10% | 25µM* | 50µM* | ?
COc1cc(-c2noc(-c3ccc(N(C)C)c([N+](=O)[O-])c3)n2)cc(OC)c1OC | -16% | 28µM* | i | -18% | -10% | ?
COc1ccc(NC2CCCN(C(=O)c3csc(C(C)C)n3)C2)cc1OC (configuration not stated) | 1% | 19% | -7% | -6% | -1% | 16%
Cc1nc(Nc2ccc(Cl)cc2)cc(-c2ccccc2)n1 | -5% | -18% | 4% | -22% | 0% | 7%
CN(CC(=O)Nc1ccc(Cl)cc1)C(=O)CCc1nc2sc3c(c2c(=O)[nH]1)CCCC3 | -17% | . | 2% | ? | -41% | 28µM*
CCOc1ccc(NC(=O)CSc2nc(NS(=O)(=O)c3ccc(C)cc3)cc(=O)[nH]2)cc1 | -8% | 3% | -2% | -18% | 40µM* | 22µM*
CC(=O)Nc1ccc2c(c1)-c1ccc(F)cc1C2 | -12% | . | -2% | -6% | -6% | -3%
Cc1sc2ccccc2[n+]1CCC[n+]1c(C)sc2ccccc21 | -27% | . | . | . | -19% | ?
CCC(=O)Nc1cc2c(cc1C(=O)c1ccccc1)OCCO2 | -8% | 79µM* | 1% | -8% | -7% | 11%
O=[N+]([O-])c1ccccc1/C=N/n1c(-c2cccnc2)n[nH]c1=S | -5% | 3% | -5% | -8% | -13% | 18%
O=S(=O)(Nc1nc2ccccc2nc1NCc1ccco1)c1ccc(Cl)cc1 | -10% | ? | 0% | ? | -4% | ?
COc1cc(Nc2c3ccccc3nc3ccccc23)cc(OC)c1OC | ? | 14µM* | -8% | -7% | -6% | ?
CC1=NN(c2ccc(C(=O)O)cc2)C(=O)/C1=C/c1ccc(-c2ccccc2F)o1 | . | -1% | . | . | . | .
CCOc1cc(N2CCOCC2)c(OCC)cc1NS(=O)(=O)c1ccc(Cl)s1 | -4% | -80% | -5% | 0% | -15% | 28µM*
O=C(O)c1ccc(-n2ncc3c2/C(=C/c2cccc([N+](=O)[O-])c2)CC3)cc1 | 1% | 1% | -1% | 50µM* | -9% | ?
CC(/C=N/n1c(-c2ccco2)n[nH]c1=S)=C\c1ccco1 | -4% | 28µM* | -4% | ? | -6% | ?
N#CC1=C2SCN(Cc3ccco3)CN2C(=O)CC1c1ccc(Cl)cc1 (configuration not stated) | -8% | -24% | -13% | -12% | -31% | -4%
Cc1c(C(=O)NCc2cccc(Br)c2)oc2ccc3c(c12)C(=O)CC(C)(C)O3 | 89µM* | 8% | . | . | ? | 79µM*
O=C(O)CCN1C(=O)/C(=C/c2ccc(-c3nc4ccccc4s3)o2)SC1=S | -6% | 25µM* | -14% | 3.2µM* | ? | ?
O=c1[nH]cc(CCc2ccccc2)c2ncncc12 | -11% | . | . | . | 0% | ?
CN(C)c1ccc(C2CC(c3c(O)n(C4CCCCC4)c(=O)[nH]c3=O)=Nc3ccccc3S2)cc1 (configuration not stated) | -5% | 11% | . | . | -2% | 27%
O=c1c2ccccc2nc(SCc2cc(=O)n3ccsc3n2)n1CCCO | . | 32µM* | . | . | . | .
Cc1ccc(S(=O)(=O)CCC(=O)Nc2sccc2C(N)=O)cc1 | -4% | . | i | 28µM* | ? | ?
COc1cc(NC(=S)NCCC(c2ccccc2)c2ccccc2)cc(OC)c1 | 79µM* | 30% | 4% | ? | ? | 89µM*
COC(=O)c1cc(C(=O)OC)n(Cc2ccc(C)cc2)c1C | ? | -28% | -11% | 35µM* | ? | ?
